# Structures can show the parent of a compound that is named as a salt. ± gives the standard deviation of the averaged measurements.
# Test system: E. coli TESEC Mtb Alr
# Assay: growth (OD600 after 10 h); higher = more growth (less inhibition)
# Conditions: arabinose 1000000 nM; compound 0.1 mM; raw OD600 reference: median of DMSO wells 0.193, cell-free background 0.041
# Description: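 TESEC Mtb Alr E. coli, or the Alr+ wild-type control, in 384-well plates with Prestwick library compounds at 0.1 mM and 1% DMSO, across arabinose induction levels of 1E3 to 1E7 nM. Growth is read as OD600 after 10 h at 37 °C in triplicate biological replicates.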
row,SMILES,growth
1,CC1(C)O[C@@H]2C[C@H]3[C@@H]4C[C@H](F)C5=CC(=O)C=C[C@]5(C)[C@@]4(F)[C@@H](O)C[C@]3(C)[C@]2(C(=O)CO)O1 [Fluocinolone acetonide],0.146 ± 0.0019
2,O=C1CC[C@@H](C(=O)N2CSC[C@H]2C(=O)O)N1 [Pidotimod],0.217 ± 0.033
3,Cc1cc(NS(=O)(=O)c2ccc(N)cc2)no1 [Sulfamethoxazole],0.126 ± 0.0035
4,"CN(Cc1cnc2nc(N)nc(N)c2n1)c1ccc(C(=O)N[C@@H](CCC(=O)O)C(=O)O)cc1 (racemic) [Amethopterin (R,S)]",0.14 ± 0.0075
5,CN(C)CCCN1c2ccccc2CCc2ccc(Cl)cc21 [Clomipramine hydrochloride],0.04 ± 0.00035
6,CN1CCN2c3ccccc3Cc3ccccc3C2C1 (stereo not given) [Mianserine hydrochloride],0.142 ± 0.011
7,CCCN(CCC)C(=O)C(CCC(=O)O)NC(=O)c1ccccc1 (stereo not given) [Proglumide],0.188 ± 0.0035
8,CCCCOc1ccc(CC(=O)NO)cc1 [Bufexamac],0.118 ± 0.0015
9,CC(C)CC(=O)N[C@H](C(=O)N[C@H](C(=O)N[C@@H](CC(C)C)[C@@H](O)CC(=O)N[C@@H](C)C(=O)N[C@@H](CC(C)C)[C@@H](O)CC(=O)O)C(C)C)C(C)C [Pepstatin A],0.202 ± 0.02
10,CO[C@@]1(NC(=O)C2SC(=C(C(N)=O)C(=O)O)S2)C(=O)N2C(C(=O)O)=C(CSc3nnnn3C)CS[C@@H]21 (stereo not given in full) [Cefotetan],0.0413 ± 0.00026
11,CC[N+](CC)(CC)CCC(O)(c1ccccc1)C1CCCCC1 (stereo not given) [Tridihexethyl chloride],0.185 ± 0.015
12,O=C1c2ccccc2C(=O)C1c1ccccc1 [Phenindione],0.166 ± 0.0028
13,CC(C)NC(=N)NC(=N)Nc1ccc(Cl)cc1 [Proguanil hydrochloride],0.143 ± 0.0015
14,Cc1[nH]cnc1CN1CCc2c(c3ccccc3n2C)C1=O [Alosetron hydrochloride],0.178 ± 0.008
15,O=c1cc(-c2ccc(O)c(O)c2)oc2cc(O)cc(O)c12 [Luteolin],0.0567 ± 0.0052
16,O=C1OC(CN2CCOCC2)CN1/N=C/c1ccc([N+](=O)[O-])o1 (stereo not given) [Furaltadone hydrochloride],0.0404 ± 0.00046
17,O=C(c1ccc(OCCN2CCCCC2)cc1)c1c(-c2ccc(O)cc2)sc2cc(O)ccc12 [Raloxifene hydrochloride],0.0438 ± 0.002
18,CNS(=O)(=O)Cc1ccc2[nH]cc(CCN(C)C)c2c1 [Sumatriptan succinate],0.193 ± 0.0067
19,Cc1ccc(C)c(OCCCC(C)(C)C(=O)O)c1 [Gemfibrozil],0.153 ± 0.0071
20,O=C(NCC(O)CO)c1c(I)c(C(=O)NCC(O)CO)c(I)c(N(CCO)C(=O)CO)c1I (stereo not given) [Ioversol],0.192 ± 0.0057

row,SMILES,growth
1,CN(C)CCOC(c1ccc(Cl)cc1)c1ccccn1 (stereo not given) [Carbinoxamine maleate salt],0.187 ± 0.018
2,C=CCSCC1Nc2cc(Cl)c(S(N)(=O)=O)cc2S(=O)(=O)N1 (stereo not given) [Althiazide],0.183 ± 0.011
3,CC(=O)OCC(=O)[C@@]1(O)[C@H](C)C[C@H]2[C@@H]3CCC4=CC(=O)C=C[C@]4(C)[C@@]3(F)[C@@H](O)C[C@@]21C [Dexamethasone acetate],0.119 ± 0.0023
4,CC(C)(C)NCC(O)c1ccc(O)c(CO)c1 (stereo not given) [Salbutamol],0.183 ± 0.0057
5,"CC(C)NCC(O)c1cc(O)cc(O)c1 (stereo not given) [Metaproterenol sulfate, orciprenaline sulfate]",0.185 ± 0.011
6,CN(CCOc1ccc(NS(C)(=O)=O)cc1)CCc1ccc(NS(C)(=O)=O)cc1 [Dofetilide],0.173 ± 0.0041
7,N=c1nc(N2CCCCC2)cc(N)n1O [Minoxidil],0.166 ± 0.0034
8,Clc1ccccc1C(c1ccccc1)(c1ccccc1)n1ccnc1 [Clotrimazole],0.0467 ± 0.00068
9,CC(=O)Oc1ccccc1C(=O)Nc1ncc([N+](=O)[O-])s1 [Nitazoxanide],0.0434 ± 0.0042
10,CCOc1ccccc1OC(c1ccccc1)C1CNCCO1 (stereo not given) [Reboxetine mesylate],0.15 ± 0.0074
11,NC(=O)c1cc[n+](CC2=C(C(=O)[O-])N3C(=O)[C@@H](NC(=O)[C@@H](c4ccccc4)S(=O)(=O)O)[C@H]3SC2)cc1 [Cefsulodin sodium salt],0.2032 ± 0.0015
12,CC(C)(C)NC(=O)[C@@H]1C[C@@H]2CCCC[C@@H]2CN1C[C@@H](O)[C@H](Cc1ccccc1)NC(=O)[C@H](CC(N)=O)NC(=O)c1ccc2ccccc2n1 [Saquinavir mesylate],0.051 ± 0.0027
13,CCCCOC(=O)c1ccc(O)cc1 [Butylparaben],0.131 ± 0.0015
14,Cc1cn[nH]c1 [Fomepizole],0.178 ± 0.003
15,NC1CCN(c2nc3c(cc2F)c(=O)c(C(=O)O)cn3-c2ccc(F)cc2F)C1 (stereo not given) [Tosufloxacin hydrochloride],0.0452 ± 0.0008
16,CN(C)CCN1C(=O)c2ccccc2N(C)c2ccccc21 [Dibenzepine hydrochloride],0.167 ± 0.0098
17,Nc1nc(NC2CC2)c2ncn([C@H]3C=C[C@@H](CO)C3)c2n1 [Abacavir Sulfate],0.18 ± 0.0053
18,O=C(NCCN1CCOCC1)c1ccc(Cl)cc1 [Moclobemide],0.177 ± 0.013
19,CC(C)C[C@H](NC(=O)[C@@H](O)[C@H](N)Cc1ccccc1)C(=O)O [Ubenimex],0.185 ± 0.006
20,CC(C(=O)O)c1ccc(-c2ccccc2)c(F)c1 (stereo not given) [Flurbiprofen],0.161 ± 0.0092
